# Inconclusive results are not listed. The source made the active and inactive calls. The calls were made as follows: active = hit-call score of the fitted dose curve at least 0.9, where 1 is the maximum; inconclusive = response in the unintended direction; inactive = score below 0.9.
# Tests used:
# [1] = tested on: guinea pig Leukotriene B4 Receptor (LTB4), gene 100379538; test: NVS_GPCR_gLTB4: NovaScreen (NVS) G Protein-Coupled Receptor Assay for guinea pig Leukotriene B4 Receptor (LTB4) (AID 2283247)
# In short: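 Radioligand displacement on guinea pig spleen membranes, filter-based scintillation counting 2 h after dosing. Primary duplicate single point at 25 uM; hits over threshold (e.g. 30% inhibition) run in concentration-response up to 50 uM, DMSO baseline.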
# [2] = biological target: guinea pig Leukotriene D4 Receptor (LTD4), CYSLTR1 (gene 100135514) (UniProt Q2NNR5); test: NVS_GPCR_gLTD4: NovaScreen (NVS) G Protein-Coupled Receptor Assay for guinea pig Leukotriene D4 Receptor (LTD4) (AID 2283248)
# Chain of guinea pig Leukotriene D4 Receptor (LTD4), CYSLTR1 (gene 100135514) (Q2NNR5 whole entry, looked up): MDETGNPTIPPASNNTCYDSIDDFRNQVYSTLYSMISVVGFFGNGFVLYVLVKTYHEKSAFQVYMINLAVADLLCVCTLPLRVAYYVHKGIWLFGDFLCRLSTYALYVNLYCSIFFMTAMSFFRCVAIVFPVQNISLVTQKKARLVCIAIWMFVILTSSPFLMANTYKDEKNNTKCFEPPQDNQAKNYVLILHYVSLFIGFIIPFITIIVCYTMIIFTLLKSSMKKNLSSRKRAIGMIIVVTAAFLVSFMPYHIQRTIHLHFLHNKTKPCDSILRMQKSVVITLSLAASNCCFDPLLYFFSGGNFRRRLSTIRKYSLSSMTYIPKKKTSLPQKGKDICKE
# In short: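 Radioligand displacement on guinea pig lung membranes, 1 h incubation, filtration and scintillation counting; DMSO as negative control. Duplicate 25 uM primary screen, then singleton concentration-response up to 50 uM.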
# [3] = biological target: human Serotonin, 5-Hydroxytryptamine Receptor 5A (5HT5A), HTR5A (gene 3361) (UniProt P47898); test: NVS_GPCR_h5HT5A: NovaScreen (NVS) G Protein-Coupled Receptor Assay for human Serotonin, 5-Hydroxytryptamine Receptor 5A (5HT5A) (AID 2283251)
# Chain of human Serotonin, 5-Hydroxytryptamine Receptor 5A (5HT5A), HTR5A (gene 3361) (P47898 whole entry, looked up): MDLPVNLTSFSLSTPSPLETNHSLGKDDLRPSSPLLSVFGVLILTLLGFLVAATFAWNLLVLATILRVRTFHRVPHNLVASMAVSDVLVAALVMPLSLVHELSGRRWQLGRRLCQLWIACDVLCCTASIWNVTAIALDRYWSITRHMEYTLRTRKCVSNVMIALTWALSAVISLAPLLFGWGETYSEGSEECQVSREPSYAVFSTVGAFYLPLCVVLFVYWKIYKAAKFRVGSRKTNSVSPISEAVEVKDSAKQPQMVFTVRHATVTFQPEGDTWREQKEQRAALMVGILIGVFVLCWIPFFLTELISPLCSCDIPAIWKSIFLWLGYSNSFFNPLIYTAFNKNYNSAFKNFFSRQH
# In short: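 Cell-free radioligand displacement binding on HEK293-derived membrane protein, 1 h incubation, filter-based scintillation counting. Primary screen in duplicate at 25 uM, actives followed in concentration series; loss of signal fitted versus DMSO.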
# [4] = tested on: rat Monoamine Oxidase, MAO-A, Central (MAOAC), gene 29253; test: NVS_ENZ_rMAOAC: NovaScreen (NVS) Enzymatic Assay for rat Monoamine Oxidase, MAO-A, Central (MAOAC) (AID 2283243);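 also: potency refers to inhibition seen as signal drop below DMSO baseline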
# Experimental: NVS_ENZ_rMAOAC is a biochemical, single-readout assay that uses extracted gene-proteins from Rat brain in a tissue-based cell-free assay. Measurements were taken 1.5 hours after chemical dosing in a 96-well plate.NVS_ENZ_rMAOAC is one of one assay component(s) measured or calculated from the NVS_ENZ_rMAOAC assay. It is designed to make measurements of enzyme activity, a form of enzyme reporter, as detected with scintillation counting signals by Lysate-based radiodetection technology.Data from the assay component NVS_ENZ_rMAOAC was analyzed into 1 assay endpoint. This assay endpoint, NVS_ENZ_rMAOAC, was analyzed in the positive analysis fitting direction relative to DMSO as the negative control and baseline of activity. Using a type of enzyme reporter, loss-of-signal activity can be used to understand changes in the enzymatic activity as they relate to the gene Maoa. Furthermore, this assay endpoint can be referred to as a primary readout, because this assay has produced multiple assay endpoints where this one serves a enzymatic activity function. To generalize the intended target to other relatable targets, this assay endpoint is annotated to the oxidoreductase intended target family, where the subfamily is monoamine oxidase.
# Binding assays used specific radioligands (tritiated, iodinated) with non-radioactive competitive displacement ligands in agonist or antagonist protocols (as indicated) and various reference compounds and inhibitors to titrate specific binding to receptors and transporters. Most enzyme assays (CYPs, kinases, phosphatases, proteases, HDACs) used recombinant protein and specific substrates (fluorescence mostly, some colorimetric and radioactive) and inhibitors, followed by a biochemical separation of substrate and product. All assays for the biochemical HTS were initially run in duplicate at a single concentration (10 uM for CYP450 assays and 25 uM for all others). […] Each assay was run with positive and negative controls, and concurrent controls on every plate. The follow-up (secondary) screen tested active chemical-pairs in concentration series, as well as a few additional assays not tested in the primary screen, some selected negative inactives, and several cases re-run in the concentration series for confirmatory purposes.
# [5] = biological target: human Serotonin, 5-Hydroxytryptamine Receptor 2A (5HT2A), HTR2A (gene 3356) (UniProt P28223); test: NVS_GPCR_h5HT2A: NovaScreen (NVS) G Protein-Coupled Receptor Assay for human Serotonin, 5-Hydroxytryptamine Receptor 2A (5HT2A) (AID 2283249)
# Chain of human Serotonin, 5-Hydroxytryptamine Receptor 2A (5HT2A), HTR2A (gene 3356) (P28223 whole entry, looked up): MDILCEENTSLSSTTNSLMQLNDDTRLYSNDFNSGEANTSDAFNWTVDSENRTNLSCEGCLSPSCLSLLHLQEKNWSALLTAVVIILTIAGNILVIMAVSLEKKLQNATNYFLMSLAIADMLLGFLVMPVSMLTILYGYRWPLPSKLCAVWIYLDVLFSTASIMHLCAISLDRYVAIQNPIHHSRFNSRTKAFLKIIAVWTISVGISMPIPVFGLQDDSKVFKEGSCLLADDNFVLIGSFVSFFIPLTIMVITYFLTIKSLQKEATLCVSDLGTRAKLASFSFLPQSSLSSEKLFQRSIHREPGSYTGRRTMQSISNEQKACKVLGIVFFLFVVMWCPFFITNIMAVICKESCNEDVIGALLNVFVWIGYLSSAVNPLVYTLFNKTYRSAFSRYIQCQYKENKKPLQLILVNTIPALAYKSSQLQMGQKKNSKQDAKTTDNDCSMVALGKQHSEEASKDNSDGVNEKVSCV
# In short: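 Human cortex membranes, cell-free radioligand binding; filter-based scintillation read 1.5 h after dosing. Duplicate screen at 25 uM first; displacement of specific binding (loss of signal) versus DMSO.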
# [6] = biological target: Adenosine receptor A1 (Bos taurus) (UniProt P28190); test: NVS_GPCR_bAdoR_NonSelective: NovaScreen (NVS) G Protein-Coupled Receptor Assay for bovine Adenosine Receptor (AdoR), Non-selective Binding (AID 2283244)
# Chain of Adenosine receptor A1 (Bos taurus) (P28190 whole entry, looked up): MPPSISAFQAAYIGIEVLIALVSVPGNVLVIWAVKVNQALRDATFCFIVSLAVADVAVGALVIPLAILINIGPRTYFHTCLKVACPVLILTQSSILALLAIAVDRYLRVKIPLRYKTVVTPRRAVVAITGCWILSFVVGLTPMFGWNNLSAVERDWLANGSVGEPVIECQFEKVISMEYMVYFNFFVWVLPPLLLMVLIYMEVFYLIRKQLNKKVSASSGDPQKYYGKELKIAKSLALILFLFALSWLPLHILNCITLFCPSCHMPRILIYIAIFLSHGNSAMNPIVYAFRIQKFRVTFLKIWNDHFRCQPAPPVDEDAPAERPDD
# In short: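 Bovine striatal membranes, radioligand displacement binding, 1 h after dosing, filter-based scintillation counting. Screened in duplicate at 25 uM, then concentration-response up to 50 uM; loss of specific binding relative to DMSO.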
# [7] = biological target: guinea pig Opioid, Kappa 1 Receptor (OpiateK), OPRK1 (gene 100135587) (UniProt P41144); test: NVS_GPCR_gOpiateK: NovaScreen (NVS) G Protein-Coupled Receptor Assay for guinea pig Opioid, Kappa 1 Receptor (OpiateK) (AID 2283252);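 also: radioligand displacement from kappa opioid receptor in guinea pig cerebellar membranes; active means reduced radioligand binding relative to DMSO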
# Chain of guinea pig Opioid, Kappa 1 Receptor (OpiateK), OPRK1 (gene 100135587) (P41144 whole entry, looked up): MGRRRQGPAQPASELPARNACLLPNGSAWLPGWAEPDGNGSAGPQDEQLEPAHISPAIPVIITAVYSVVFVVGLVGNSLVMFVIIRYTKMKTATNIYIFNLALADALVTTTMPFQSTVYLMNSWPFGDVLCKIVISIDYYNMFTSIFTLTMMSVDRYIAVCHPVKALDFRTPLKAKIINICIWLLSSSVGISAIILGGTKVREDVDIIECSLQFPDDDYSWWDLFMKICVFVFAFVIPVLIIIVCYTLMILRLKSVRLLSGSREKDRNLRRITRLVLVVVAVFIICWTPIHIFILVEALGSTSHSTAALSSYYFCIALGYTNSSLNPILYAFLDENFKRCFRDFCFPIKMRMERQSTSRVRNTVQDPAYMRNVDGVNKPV
# In short: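 Signal is scintillation counts of filter-trapped radioligand bound to guinea pig cerebellar membrane receptor, measured 2 hours post-dosing. Activity is loss of binding versus DMSO, first at 25 uM in duplicate, then as concentration series for actives.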
# [8] = biological target: human Adenosine A1 Receptor (AdoRA1), ADORA1 (gene 134) (UniProt P30542); test: NVS_GPCR_hAdoRA1: NovaScreen (NVS) G Protein-Coupled Receptor Assay for human Adenosine A1 Receptor (AdoRA1) (AID 2283254)
# Chain of human Adenosine A1 Receptor (AdoRA1), ADORA1 (gene 134) (P30542 whole entry, looked up): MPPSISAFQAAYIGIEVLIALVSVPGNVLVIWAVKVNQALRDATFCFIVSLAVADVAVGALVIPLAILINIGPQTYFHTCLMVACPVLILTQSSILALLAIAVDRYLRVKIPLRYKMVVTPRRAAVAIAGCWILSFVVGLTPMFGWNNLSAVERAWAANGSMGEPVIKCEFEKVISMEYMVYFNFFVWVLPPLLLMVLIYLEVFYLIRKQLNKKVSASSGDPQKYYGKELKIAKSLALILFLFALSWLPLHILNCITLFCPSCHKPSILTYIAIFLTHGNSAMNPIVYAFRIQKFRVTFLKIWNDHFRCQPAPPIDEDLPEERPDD
# In short: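 Radioligand binding was run on human cortical membranes, cell-free, with filter-based scintillation counting 1 h after dosing. The primary screen was duplicate at 25 uM, followed by concentration series. Signal loss versus DMSO was fitted positive-direction.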
# [9] = biological target: human Adenosine A2a Receptor (AdoRA2a), ADORA2A (gene 135) (UniProt P29274); test: NVS_GPCR_hAdoRA2a: NovaScreen (NVS) G Protein-Coupled Receptor Assay for human Adenosine A2a Receptor (AdoRA2a) (AID 2283256)
# Chain of human Adenosine A2a Receptor (AdoRA2a), ADORA2A (gene 135) (P29274 whole entry, looked up): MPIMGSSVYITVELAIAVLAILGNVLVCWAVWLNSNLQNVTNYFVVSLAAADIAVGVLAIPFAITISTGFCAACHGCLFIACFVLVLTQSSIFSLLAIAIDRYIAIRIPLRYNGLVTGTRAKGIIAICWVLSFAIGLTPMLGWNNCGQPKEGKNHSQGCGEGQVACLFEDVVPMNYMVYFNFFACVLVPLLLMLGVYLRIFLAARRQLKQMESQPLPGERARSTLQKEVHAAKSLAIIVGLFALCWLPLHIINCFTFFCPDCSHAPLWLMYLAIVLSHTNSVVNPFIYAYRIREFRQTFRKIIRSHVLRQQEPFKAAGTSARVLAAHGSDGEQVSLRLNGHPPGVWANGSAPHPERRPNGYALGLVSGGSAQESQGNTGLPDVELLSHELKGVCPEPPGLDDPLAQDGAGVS
# In short: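 Cell-free radioligand binding on membranes from HEK293 expressing the receptor; competitive displacement read 1.5 h after dosing by filter-based scintillation counting. Primary screen in duplicate at 25 uM; actives followed in concentration series, with DMSO as baseline.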
# [10] = biological target: human Serotonin, 5-Hydroxytryptamine Receptor 7 (5HT7), HTR7 (gene 3363) (UniProt P34969); test: NVS_GPCR_h5HT7: NovaScreen (NVS) G Protein-Coupled Receptor Assay for human Serotonin, 5-Hydroxytryptamine Receptor 7 (5HT7) (AID 2283255);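 also: hits reduce specific radioligand binding relative to DMSO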
# Chain of human Serotonin, 5-Hydroxytryptamine Receptor 7 (5HT7), HTR7 (gene 3363) (P34969 whole entry, looked up): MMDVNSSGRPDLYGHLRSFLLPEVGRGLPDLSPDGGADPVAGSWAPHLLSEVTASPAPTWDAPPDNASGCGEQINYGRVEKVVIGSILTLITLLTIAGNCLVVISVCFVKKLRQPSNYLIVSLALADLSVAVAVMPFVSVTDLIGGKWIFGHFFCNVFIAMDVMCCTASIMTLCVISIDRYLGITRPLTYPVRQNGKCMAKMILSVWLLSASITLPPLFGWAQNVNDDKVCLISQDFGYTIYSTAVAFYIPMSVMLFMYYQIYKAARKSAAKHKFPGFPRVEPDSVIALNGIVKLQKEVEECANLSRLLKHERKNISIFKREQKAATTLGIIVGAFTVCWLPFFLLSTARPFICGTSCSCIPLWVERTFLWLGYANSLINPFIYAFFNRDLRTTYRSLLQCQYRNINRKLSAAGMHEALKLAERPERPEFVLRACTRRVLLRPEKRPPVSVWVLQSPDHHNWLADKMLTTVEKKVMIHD
# In short: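 Radioligand displacement on membranes from CHO cells expressing human 5HT7, 1 h incubation, filter-based scintillation counting. Primary screen used a single 25 uM concentration in duplicate; actives were followed up in concentration series.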
compound,measurement,setting,value
O=C(O)C1(c2ccc3c(c2)OC[C@H](Cc2ccc(-c4ccccc4)cc2)[C@H]3O)CCCC1,AC50,[1],0.00229 µM (active)
same,outcome,[2],inactive
same,outcome,[3],inactive
Oc1ccc(Cc2ccc(O)cc2)cc1,AC50,[4],25 µM (active)
OC(Cc1ccccc1Cl)(Cn1cncn1)C1(Cl)CC1 (configuration not stated),outcome,[4],inactive
CC(C)O.CC(C)O.OCCN(CCO)CCO.OCCN(CCO)CCO.[Ti],outcome,[5],inactive
CC(C)(C)c1ccccc1O,outcome,[6],inactive
Oc1cc(Cl)c(Cl)cc1Cl,AC50,[4],16.5 µM (active)
O=c1oc2ccccc2c(O)c1C(CC(O)c1ccc(-c2ccc(Br)cc2)cc1)c1ccccc1 (configuration not stated),AC50,[2],9.92 µM (active)
same,outcome,[7],inactive
same,AC50,[8],23.9 µM (active)
[Cl][Sn]([c]1ccccc1)([c]1ccccc1)[c]1ccccc1,outcome,[9],inactive
Nc1c(Oc2ccccc2)cc(O)c2c1C(=O)c1ccccc1C2=O,outcome,[7],inactive
CCCCOC(C)=O,outcome,[2],inactive
same,outcome,[8],inactive
CCN(N=O)C(N)=O,outcome,[2],inactive
Cc1ccccc1OP(=O)(Oc1ccccc1C)Oc1ccccc1C,outcome,[8],inactive
CCOC(=O)CC(=O)CCl,outcome,[2],inactive
Cc1cc(C(C)(C)c2ccc(O)c(C)c2)ccc1O,AC50,[8],8.39 µM (active)
same,outcome,[9],inactive
O=C1C=CC(=O)c2ccccc21,AC50,[4],25 µM (active)
same,AC50,[7],37.8 µM (active)
O=C1C[C@@H]2OCC=C3CN4CC[C@]56c7ccccc7N1[C@H]5[C@H]2[C@H]3C[C@H]46,outcome,[7],inactive
CCOP(=O)(OCC)OC(=CCl)c1ccc(Cl)cc1Cl,AC50,[7],18.3 µM (active)
same,outcome,[8],inactive
Oc1c(Cl)cc(Cl)cc1Cl,outcome,[4],inactive
same,outcome,[1],inactive
CCCCCCCCCCCCc1cccc(S(=O)(=O)O)c1,AC50,[4],10.6 µM (active)
same,AC50,[1],10.5 µM (active)
same,AC50,[2],22.5 µM (active)
same,AC50,[3],13.7 µM (active)
same,AC50,[10],14.3 µM (active)
